Records with an inconclusive call do not appear. Calls of active or inactive are those of the source. Unless noted, calls follow the shape of the dose curve; as a rule, active = well fitted curve in the direction sought with a large enough effect in the repeat runs; inconclusive = weak or mixed curves; inactive = no such curve, though single readings can be large; an effect the other way counts as inactive or inconclusive.
Assays:
[1] = qHTS assay to identify small molecule antagonists of the progesterone receptor (PR) signaling pathway - cell viability counter screen (AID 1346798); also: series mostly up to about 92 µM; nearly all actives have a fitted effect of over 50% in size
Outline: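 ATP content as viability readout: CellTiter-Glo luminescence, 30 min room temperature, in PR-UAS-bla HEK293T cells after 16 hr compound/R5020 treatment at 37C and 5% CO2.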

[2] = qHTS assay to identify small molecule agonists of the progesterone receptor (PR) signaling pathway - cell viability counter screen (AID 1346799; calls by dose curve; also: nearly all actives have a fitted effect of over 45% in size)
Outline: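 Cytotoxicity in PR-bla HEK293T cells: 16 h compound, 37C; CellTiter-Glo added post-FRET read; luminescence after 30 min RT.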

[3] = qHTS assay to identify small molecule antagonists of the TGF-beta/Smad signaling pathway - cell viability counter screen (AID 1346824); also: nearly all actives have a fitted effect of over 50% in size
Outline: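 SBE-bla HEK 293T cells, incubated overnight, then compound plus 0.25 ng/mL TGF-beta1 (stock added) for 5 hr at 37 C. Viability was read in the same wells by CellTiter-Glo luminescence after 30 min at room temperature.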

[4] = qHTS assay to identify small molecule agonists of the TGF-beta/Smad signaling pathway - cell viability counter screen (AID 1346829); also: top concentration of the series differs between compounds; nearly all actives have a fitted effect of over 45% in size
Outline: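 Same-well cytotoxicity: CellTiter-Glo added after the 2 hr room-temperature beta-lactamase substrate step, luminescence measured 30 min later; cells had 5 hr of compound at 37 C.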

[5] = qHTS assay to identify small molecule agonists of the TGF-beta/Smad signaling pathway (AID 1346859; active = well fitted activation curve with a large enough effect in the signal ratio in the repeat runs, not every such curve was filed as active; the % refers to the signal ratio; also: series mostly up to about 77 µM)
Outline: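 Stable Smad binding element-beta-lactamase HEK 293T cells; 5 hr compound exposure at 37 C under 5% CO2; 2 hr room-temperature substrate step; fluorescence excited at 405 nm, collected at 460 nm and 530 nm.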

[6] = biological target: Thyrotropin-releasing hormone receptor (Homo sapiens) (UniProt P34981); assay: qHTS assay to identify small molecule antagonists of the thyrotropin-releasing hormone receptor (TRHR) signaling pathway (AID 1346877; active = well fitted inhibition curve with a large enough effect in the repeat runs, not every such curve was filed as active; also: series mostly up to about 51 µM)
Outline: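 Cells (TRHR-HEK293) are plated and kept 18 h at 37 °C/5% CO2. A calcium-sensitive dye is added for 2 h, compound follows for 5 min at room temperature, and TRH is then given at 1 nM final.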

[7] = biological target: Thyrotropin-releasing hormone receptor (Homo sapiens) (UniProt P34981); assay: qHTS assay to identify small molecule agonists of the thyrotropin-releasing hormone receptor (TRHR) signaling pathway (AID 1346891; calls by dose curve;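 also: HEK293 cells expressing TRHR with calcium dye readout; series mostly up to about 58 µM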)
Outline: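 In 1536-format, 1500 TRHR-Hek293 cells per well grew 18 h, took up calcium dye for 2 h at 37 °C, received compound, and were read kinetically; 15-point titrations, triplicates.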

[8] = Human pregnane X receptor (PXR) small molecule agonists, qHTS cell viability counter screen (AID 1346977); also: nearly all actives have a fitted effect of over 50% in size; also: potency is read from the fitted curve at half-maximal effect
Outline: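 Readout is CellTiter-Fluor fluorescence from PXR-Luc HepG2 cells. Plated cells rested 5hr, then were treated with compounds for 24hr at 37C and 5% CO2, with reagent present during the last hour.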

[9] = Caspase-3/7 induction in HepG2 cells by small molecules, qHTS assay (AID 1346978); also: nearly all actives have a fitted effect of over 15% in size
Outline: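 Wild-type HepG2 cells, 2,000/well, settled 5 hr at 37 C and 5% CO2, then compound-treated for 17 hr; caspase-3/7 activity read by luminescent Caspase-Glo 3/7 after 30 min at room temperature.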

[10] = Caspase-3/7 induction in CHO-K1 cells by small molecules, qHTS cell viability counter screen (AID 1346979); also: nearly all actives have a fitted effect of over 35% in size; also: potency is read from the fitted curve at half-maximal effect
Outline: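 To flag cytotoxic compounds, treated CHO-K1 wild-type cells were given CellTiter-Fluor at 16hr and read fluorescently after 1hr at 37C; the caspase-3/7 luminescence was measured in these same wells.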
% is scaled to controls: 0 for no effect and ±100 for the full control effect.

Chain of Thyrotropin-releasing hormone receptor (Homo sapiens) (P34981 whole entry, looked up): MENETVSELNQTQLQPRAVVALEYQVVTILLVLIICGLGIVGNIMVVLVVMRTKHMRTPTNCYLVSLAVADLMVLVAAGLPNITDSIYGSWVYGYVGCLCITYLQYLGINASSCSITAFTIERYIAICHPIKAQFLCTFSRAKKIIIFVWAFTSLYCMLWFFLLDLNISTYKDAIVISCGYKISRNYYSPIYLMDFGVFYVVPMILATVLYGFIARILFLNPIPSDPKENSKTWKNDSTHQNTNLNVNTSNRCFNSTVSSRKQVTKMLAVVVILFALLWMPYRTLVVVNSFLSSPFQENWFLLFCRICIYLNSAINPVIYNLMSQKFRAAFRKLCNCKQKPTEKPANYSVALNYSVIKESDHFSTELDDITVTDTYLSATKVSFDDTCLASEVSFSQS

CCCCCCCCN(C)C
inactive: Potency [1] | Potency [2] | Potency [3] | Potency [4] | outcome [5] | outcome [6] | Potency [7] | Potency [8] | outcome [9] | Potency [10]

ClC(Cl)(Cl)c1ccc(C(Cl)(Cl)Cl)cc1
inactive: Potency [1] | Potency [2] | Potency [3] | Potency [4] | outcome [5] | outcome [6] | Potency [7] | Potency [8] | outcome [9] | Potency [10]

CC(C)(C)c1cc(CCC(=O)OCC(COC(=O)CCc2cc(C(C)(C)C)c(O)c(C(C)(C)C)c2)(COC(=O)CCc2cc(C(C)(C)C)c(O)c(C(C)(C)C)c2)COC(=O)CCc2cc(C(C)(C)C)c(O)c(C(C)(C)C)c2)cc(C(C)(C)C)c1O
inactive: Potency [1] | Potency [2] | Potency [3] | Potency [4] | outcome [5] | outcome [6] | Potency [7] | Potency [8] | outcome [9] | Potency [10]

CC/C(=C\C(=N/O)C(N)=O)C(C)[N+](=O)[O-] (centres undefined)
inactive: Potency [1] | Potency [2] | Potency [3] | Potency [4] | outcome [5] | outcome [6] | Potency [7] | Potency [8] | outcome [9] | Potency [10]

Cc1ccc2c(ccc3ccccc32)c1
inactive: Potency [1] | Potency [2] | Potency [3] | Potency [4] | outcome [5] | outcome [6] | Potency [7] | Potency [8] | outcome [9] | Potency [10]

C=CC[N+]1([C@H]2C[C@H]3[C@@H]4CC[C@H]5C[C@H](OC(C)=O)[C@@H](N6CCCCC6)C[C@]5(C)[C@H]4CC[C@]3(C)[C@H]2OC(=O)CC)CCCCC1
inactive: Potency [1] | Potency [2] | Potency [3] | Potency [4] | outcome [5] | outcome [6] | Potency [7] | outcome [9] | Potency [10]

Cc1cc(NC(=O)C(=O)O)cc(C)c1Oc1ccc(O)c2c1CCC2
inactive: Potency [1] | Potency [2] | Potency [3] | Potency [4] | outcome [5] | outcome [6] | Potency [7] | Potency [8] | outcome [9] | Potency [10]

O=C(Cl)c1c(Cl)cccc1Cl
inactive: Potency [1] | Potency [2] | Potency [3] | Potency [4] | outcome [5] | outcome [6] | Potency [7] | Potency [8] | outcome [9] | Potency [10]

Cc1cccc(C(C)(C)C)c1O
inactive: Potency [1] | Potency [2] | Potency [3] | Potency [4] | outcome [5] | outcome [6] | Potency [7] | Potency [8] | outcome [9] | Potency [10]

CC(C)CC=O
inactive: Potency [1] | Potency [2] | Potency [3] | Potency [4] | outcome [5] | outcome [6] | Potency [7] | Potency [8] | outcome [9] | Potency [10]

COc1ccc(C(C)=O)cc1
inactive: Potency [1] | Potency [2] | Potency [3] | Potency [4] | outcome [5] | outcome [6] | Potency [7] | Potency [8] | outcome [9] | Potency [10]

CC(=O)O[C@H]1C[C@@H]2CC[C@@H]3[C@H](CC[C@@]4(C)[C@H]3C[C@H]([N+]3(C)CCCCC3)[C@@H]4OC(C)=O)[C@@]2(C)C[C@@H]1N1CCCCC1
inactive: Potency [1] | Potency [2] | Potency [3] | Potency [4] | outcome [5] | outcome [6] | Potency [7] | Potency [8] | outcome [9] | Potency [10]

CC(O)C1CCCCC1 (centres undefined)
inactive: Potency [1] | Potency [2] | Potency [3] | Potency [4] | outcome [5] | outcome [6] | Potency [7] | Potency [8] | outcome [9] | Potency [10]

CCOC(=O)CC(C)C
inactive: Potency [1] | Potency [2] | Potency [3] | Potency [4] | outcome [5] | outcome [6] | Potency [7] | Potency [8] | outcome [9] | Potency [10]

CCN(CCO)CCCC(C)Nc1ccnc2cc(Cl)ccc12 (centres undefined)
inactive: activity change, negative = cytotoxicity [1] -13% [at 8.39 µM] | activity change, negative = cytotoxicity [2] -10.8% [at 8.39 µM] | viability change, negative = cytotoxic [3] -17% [at 6.97 µM] | activity change, negative = cytotoxicity [4] 2.66% [at 6.97 µM] | activation [5] -1.21% [at 6.97 µM] | activity, negative = inhibition [6] 0.0536% [at 4.65 µM] | activation [7] 0.0624% [at 5.23 µM] | activity change, negative = cytotoxicity [8] 4.23% [at 8.39 µM] | caspase activation [9] 0.0326% [at 8.39 µM] | activity change, negative = cytotoxicity [10] 0.797% [at 8.39 µM]

CCC(C)N(C)C(=O)c1cc2ccccc2c(-c2ccccc2Cl)n1 (centres undefined)
inactive: Potency [1] | Potency [2] | Potency [3] | Potency [4] | outcome [5] | outcome [6] | Potency [7] | outcome [9]

CCOC(=O)C1=NN(c2ccccc2)C(=O)C1
inactive: Potency [1] | Potency [2] | Potency [3] | Potency [4] | outcome [5] | Potency [7] | outcome [9] | Potency [10]

C=Cc1c(C)c2cc3[nH]c(cc4nc(cc5nc(cc1[nH]2)C(C)=C5CCC(=O)O)C(CCC(=O)O)=C4C)c(C)c3C=C
inactive: Potency [1] | Potency [2] | Potency [3] | Potency [4] | outcome [5] | outcome [6] | outcome [9]
active: Potency [8] 15 µM | Potency [10] 21.1 µM

Cc1ccccn1
inactive: Potency [1] | Potency [2] | Potency [3] | Potency [4] | outcome [5] | outcome [6] | outcome [9] | Potency [10]

O=S1(=O)N=C(O)c2ccccc21
inactive: Potency [1] | Potency [2] | Potency [3] | Potency [4] | outcome [5] | Potency [7] | outcome [9] | Potency [10]

CC(=O)O[C@@H]1C(=O)O[C@@H]2[C@H]1OC(=O)[C@@H]2OC(C)=O
inactive: Potency [1] | Potency [2] | Potency [3] | Potency [4] | outcome [5] | outcome [6] | Potency [8] | outcome [9] | Potency [10]

CCN(CC)C(C)=O
inactive: Potency [1] | Potency [2] | Potency [3] | Potency [4] | outcome [5] | Potency [7] | Potency [8] | outcome [9] | Potency [10]

CN1CCN(C2=Nc3cc(Cl)ccc3Nc3ccccc32)CC1
inactive: Potency [1] | Potency [2] | Potency [3] | Potency [4] | outcome [5] | Potency [7]
active: Potency [8] 23.7 µM

COC(Cc1ccccc1)OC
inactive: Potency [1] | Potency [2] | Potency [3] | Potency [4] | outcome [5] | outcome [6] | Potency [8] | outcome [9] | Potency [10]

From PubChem BioAssay (Tox21)
